The structures appear in SMILES notation. Calls of active or inactive are those of the source. Rule for the calls: active = hit-call score of the fitted dose curve at least 0.9, where 1 is the maximum; inactive = score below 0.9.

Read-out in the experiment: growth arrest and DNA damage 45 (GADD45B), GADD45B (gene 4616)
The experiment is described as follows: LTEA_HepaRG_GADD45B: Life Technologies and Expression Analysis (LTEA) Assay for growth arrest and DNA damage 45 (GADD45B) using HepaRG (AID 2283461). Conditions: mRNA level, 48 h; actives raise or lower the signal. How it is done: LTEA_HepaRG is a cell based, multiplexed-readout assay that uses HepaRG, a human liver cell line, with measurements taken at 48 hours after chemical dosing on a 96-well plate.LTEA_HepaRG_GADD45B is one of 102 assay component(s) measured in the LTEA HepaRG cell culture assay. It is a marker of Cell proliferation, survival, death.Data from the assay component LTEA_HepaRG_GADD45B was analyzed into 1 endpoint. This assay endpoint, LTEA_HepaRG_GADD45B, was analyzed with bidirectional fitting relative to DMSO as the negative control and baseline of activity. Using a type of inducible reporter, measures of mRNA induction for gain or loss-of-signal activity can be used to understand regulation of transcription factor activity. To generalize the intended target to other relatable targets, this assay endpoint is annotated to the mutagenicity response intended target family, where the subfamily is Cell proliferation, survival, death.
A total of 1060 chemcials from the ToxCast library were tested in eight-point concentration-response experiments. Cell culture and cytotoxicity assays were conducted at Thermo Fisher Scientific's Custom Services facility (Madison, WI). A single lot of human HepaRG cells (Thermo Fisher Scientific, Frederick, MD) was used for the cell culture experiments. 96-well format collagen type I coated plates of human HepaRG cells were prepared using established methods. Briefly, cryopreserved HepaRG cells were thawed, plated at a density of approximately 100,000 cells/well in HepaRG Thaw, Plate, and General Purpose media (HPRG770, Thermo Fisher Scientific), and incubated for 48 hours. 0.5% DMSO was selected as vehicle control to balance the requisite need of DMSO in HepaRG cultures to maintain differentiation (for example, baseline metabolism, proportions of hepatocytes vs. cholangiocytes), while enabling further hepatic receptor pathway activation (for example, PXR and CAR) in response to chemical exposure. 48 hours after plating, the culture medium was replaced with HepaRG Serum-Free Incudtion Media. Cells were exposed to each test chemical in duplicate and maintained in CO2 incubators for another 48 hours. Chemical plates were thawed to room temperature and 200x concentrations of treatment groups were prepared. 8-point conentration-reponse curves were made with the highest exposure at 100 uM, followed by half-log dilutions, all in 0.5% DMSO. Each test plate contained variouse controls, induction positive controls (1mM phenobarbital), cytotoxicity positive controls ([…] aflatoxin B1), vehicle controls (0.5% DMSO), and total lysis controls (0.5% DMSO). Cell morphology images were taken using an Essen IncuCyte FLR automated microscope, with six 96-well plates imaged in about 24 minutes. Images were captured and exported and JPEG files. Spent culture media was transfered to black-well plates for the LDH assay, and remaining media was sorted at -80 C for later use. Cells were treated with RLT buffer and frozen until shipped for gene expression analysis. Total RNA was isolated from the cell suspension in 75 uL of Buffer RLT (Qiagen, Germantown, MD 20874) by Quintiles/Expression Analysis (Durham, NC) using a custom isolation procedure. Total RNA from each plate well was transferred to a preamplification plate. Fluidigm's 96.96 Dynamic ArrayTM (Fluidigm, Amsterdam, the Netherlands) technology was used for gene expression analyses by quantitative reverse transcription polymerase chain reaction (qRT-PCR, performed by Quintiles/Expression Analysis, Durham, NC)89. Standard TaqManTM Assays (Applied Biosystems/ThermoFisher Scientific, Foster City, CA) were used to assess the expression of 93 genes selected based on their selectivity and sensitivity to important hepatic receptors known to be modulated by environmental chemicals; importance in human hepatocyte functionality; and hepatotoxicity. […]
Turning to `CC(C)CCCCCCc1ccc(O)cc1`, the result was inactive. On the same count and under the same terms, next, `CCNc1nc(N)nc(Cl)n1`: “inactive”; `CCCCOC(=O)C(C)Oc1ccc(Oc2ccc(C(F)(F)F)cn2)cc1` (stereo not given): “inactive”; `Cc1nn(C)c(Oc2ccccc2)c1C=NOCc1ccc(C(=O)OC(C)(C)C)cc1`: “inactive”.

For the compound `C#CCOC(=O)[C@@H](C)Oc1ccc(Oc2ncc(Cl)cc2F)cc1`, the result was inactive. Consider `OB(O)O`, for which the compound was called inactive. For `COC(=O)CSc1cc(N=c2sc(=O)n3n2CCCC3)c(F)cc1Cl`, the outcome was inactive. On the same count and under the same terms, under `CCOC(=O)C(C)Oc1ccc(Oc2nc3ccc(Cl)cc3o2)cc1` (stereo not given) stands “inactive”; under `CCSC(=O)N(CC(C)C)CC(C)C`, “inactive”; under `O=C(c1ccc(O)cc1O)c1ccc(O)cc1O`, “inactive”. Same read-out and setting: under `O=C(c1ccccc1)C1CCCCC1` stands “inactive”; under `CC(C)(c1ccc(O)cc1)c1ccc(O)cc1`, “inactive”.

Take `O=C(O)c1ccccc1`: the compound was called inactive. Turning to `N#CSCSc1nc2ccccc2s1`, the compound was called inactive. Take `O=C(O)C1(C(=O)Nc2ccc(Cl)cc2Cl)CC1`: the compound was classed as inactive. Same read-out and setting: next, `CCCCOCCOCCOCc1cc2c(cc1CCC)OCO2`: “inactive”; `CCN(CC)C(=O)c1cccc(C)c1`: “inactive”. Take `CN(C)C(=O)Nc1ccc(Cl)c(Cl)c1`: the AC50 (as a rule, the concentration at which the activity in the assay is half-maximal) is 66.5 µM (active). Turning to `C#C[C@]1(O)CC[C@H]2[C@@H]3CCC4=CC(=O)CC[C@@H]4[C@H]3CC[C@@]21CC`, the result was inactive.

In the case of `O=C(Nc1ccc([N+](=O)[O-])cc1Cl)c1cc(Cl)ccc1O`, the AC50 is 3.32 µM (active).

As for `CCCCCOC(=O)COc1cc(N2C(=O)C3=C(CCCC3)C2=O)c(F)cc1Cl`, the compound was classed as inactive. On the same count and under the same terms, under `CSC(=O)c1cccc2nnsc12` stands “inactive”. On the same count and under the same terms, next, `CCOC(=O)C(C)Oc1ccc(Oc2cnc3cc(Cl)ccc3n2)cc1` (stereo not given): “inactive”; `CC(=O)S[C@@H]1CC2=CC(=O)CC[C@]2(C)[C@H]2CC[C@@]3(C)[C@@H](CC[C@@]34CCC(=O)O4)[C@H]12`: “inactive”. On the same count and under the same terms, under `CCCN(CCC)C(=O)SCC` stands “inactive”; under `CCCCC(CC)COC(=O)c1ccccc1C(=O)O` (stereo not given), “inactive”.

Regarding `COC(=O)c1ccccc1C(=O)O`, the compound was classed as inactive.

Take `COc1c(Cl)ccc(Cl)c1C(=O)O`: the compound was classed as inactive. `Oc1ccc(C(c2ccc(O)cc2)C(Cl)(Cl)Cl)cc1`: the AC50 is 93.8 µM (active). For `CCOC(=O)c1ccc(O)cc1`, the compound was classed as inactive. Still for that read-out and setting: next, `CCCN(CCC)c1c([N+](=O)[O-])cc(C(F)(F)F)c(N)c1[N+](=O)[O-]`: “inactive”; `c1ccc(Nc2ccccc2)cc1`: “inactive”. The same measure, in the same setting: next, `COCCO`: “inactive”; `CCC(C)OC(=O)N1CCCCC1CCO` (stereo not given): “inactive”. With `CCCOC(=O)NCCCN(C)C`, the compound was called inactive. For `C[C@]12C[C@H](O)[C@H]3[C@@H](CCC4=CC(=O)CC[C@@]43C)[C@@H]1CC[C@@H]2C(=O)CO`, the outcome was inactive. Still for that read-out and setting: under `CCCCCCC(C)OC(=O)COc1nc(F)c(Cl)c(N)c1Cl` (stereo not given) stands “inactive”; under `C[C@]12CC[C@@H]3c4ccc(O)cc4C[C@@H](CCCCCCCCCS(=O)CCCC(F)(F)C(F)(F)F)[C@H]3[C@@H]1CC[C@@H]2O` (stereo not given in full), “inactive”.

As to `CCCOC(=O)c1ccc(C(=O)OCCC)nc1`, the outcome was inactive.

As to `c1ccc2[nH]c(-c3cscn3)nc2c1`, the result was inactive.

Values taken from PubChem BioAssay (EPA / NIEHS).
